According to PubChem BioAssay (NCATS):
Inconclusive results are not listed. Active and inactive are the calls of the source. Calls come from the whole dose curve; as a rule, active = well fitted inhibition curve with a large enough effect; inconclusive = small, poorly fitted or top-dose-only effect; inactive = flat fitted curve, though single readings scatter.

How the values were obtained:
JCK = assay: qHTS profiling for inhibitors of Plasmodium falciparum proliferation (AID 504749); note: potency is the fitted concentration of half-maximal effect; conditions: P. falciparum in erythrocytes, SYBR Green DNA, 72 h; series mostly up to 28.7 µM
Outline: (§1)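 Fluorescence of SYBR Green-bound parasite DNA, read at 485/535 nm, served as the growth measure. Infected erythrocytes were cultured with compound 72 h; artemisinin (0.29 uM) and DMSO wells defined the normalization range.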

PAD = assay: as above; conditions: P. falciparum in erythrocytes, SYBR Green DNA, 72 h; series mostly up to 28.7 µM
Outline: as §1

PC15 = assay: as above; conditions: P. falciparum in erythrocytes, SYBR Green DNA, 72 h; series mostly up to 28.7 µM
Outline: as §1

W2 = assay: as above; conditions: P. falciparum in erythrocytes, SYBR Green DNA, 72 h; series mostly up to 28.7 µM
Outline: as §1

CRL-7250 = normal cell line; assay: Cytotoxic Profiling of Annotated Libraries Using Quantitative High-Throughput Screening (AID 1296008); conditions: Five cell lines viability, CellTiter-Glo ATP luminescence, 48-72 h; max response: stronger effect = lower value; note: potency is the fitted concentration of half-maximal effect; for max response: % is set by controls: 0 for no effect and ±100 for the full control effect
Outline: (§2)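 Compounds were pin-transferred onto cells and incubated 48 or 72 hr at 37 degree Celsius, 95% humidity. CellTiter-Glo was added, plates sat 10 min at room temperature, then ATP-coupled luminescence was imaged as the viability read-out.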

HaCat [1] = assay: as above; conditions: Five cell lines viability, CellTiter-Glo ATP luminescence, 48-72 h; max response: stronger effect = lower value
Outline: as §2

KB-3-1 = assay: as above; conditions: Five cell lines viability, CellTiter-Glo ATP luminescence, 48-72 h; max response: stronger effect = lower value
Outline: as §2

NIH3T3 = assay: as above; conditions: Five cell lines viability, CellTiter-Glo ATP luminescence, 48-72 h; max response: stronger effect = lower value
Outline: as §2

HACAT [2] = assay: qHTS assay to identify novel small-molecules to repurpose for Merkel cell carcinoma treatment (AID 1296009); conditions: MCC and control cell lines, CellTiter-Glo viability, 72 h; at 44.8 µM (top of the series) unless noted
Outline: (§3)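 Luminescence from CellTiter-Glo, read 10 min after addition at room temperature, reported viability following a 72 hr, 37 degree celsius treatment with NPC or MIPE compounds in titration; values normalized to plate controls.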

PC49 = assay: qHTS profiling for inhibitors of Plasmodium falciparum proliferation (AID 504749); note: potency is the fitted concentration of half-maximal effect; conditions: P. falciparum in erythrocytes, SYBR Green DNA, 72 h; series mostly up to 28.7 µM
Outline: as §1

SC27B = assay: as above; conditions: P. falciparum in erythrocytes, SYBR Green DNA, 72 h; series mostly up to 28.7 µM
Outline: as §1

N140 = assay: as above; conditions: P. falciparum in erythrocytes, SYBR Green DNA, 72 h; series mostly up to 28.7 µM
Outline: as §1

P93_24 = assay: as above; conditions: P. falciparum in erythrocytes, SYBR Green DNA, 72 h; series mostly up to 28.7 µM
Outline: as §1

P94_40 = assay: as above; conditions: P. falciparum in erythrocytes, SYBR Green DNA, 72 h; series mostly up to 28.7 µM
Outline: as §1

PC26 = assay: as above; conditions: P. falciparum in erythrocytes, SYBR Green DNA, 72 h; series mostly up to 28.7 µM
Outline: as §1

TAB109 = assay: as above; conditions: P. falciparum in erythrocytes, SYBR Green DNA, 72 h; series mostly up to 28.7 µM
Outline: as §1

TAB113 = assay: as above; conditions: P. falciparum in erythrocytes, SYBR Green DNA, 72 h; series mostly up to 28.7 µM
Outline: as §1

TAB165 = assay: as above; conditions: P. falciparum in erythrocytes, SYBR Green DNA, 72 h; series mostly up to 28.7 µM
Outline: as §1

HEK293 = assay: Cytotoxic Profiling of Annotated Libraries Using Quantitative High-Throughput Screening (AID 1296008); conditions: Five cell lines viability, CellTiter-Glo ATP luminescence, 48-72 h; max response: stronger effect = lower value; note: potency is the fitted concentration of half-maximal effect; for max response: % is set by controls: 0 for no effect and ±100 for the full control effect
Outline: as §2

HEK293T = assay: qHTS assay to identify novel small-molecules to repurpose for Merkel cell carcinoma treatment (AID 1296009); conditions: MCC and control cell lines, CellTiter-Glo viability, 72 h; at 44.8 µM (top of the series) unless noted
Outline: as §3
Note: nearly all actives have a fitted effect of over 60% in size.

CN(C)CC/C=C1\c2ccccc2COc2ccccc21
inactive: Potency (JCK) | Potency (PAD) | Potency (PC15) | max response (CRL-7250) -15.2% | outcome (HaCat [1]) | max response (KB-3-1) 4.58% | max response (NIH3T3) 0.829% | outcome (HACAT [2])
active: Potency (W2) 1.2 µM

CN(C)[C@@H]1C(=O)C(C(N)=O)=C(O)[C@@]2(O)C(=O)C3=C(O)c4c(O)ccc(Cl)c4[C@@H](O)[C@H]3C[C@@H]12
inactive: outcome (CRL-7250) | outcome (HaCat [1]) | max response (KB-3-1) -3.68% | outcome (NIH3T3) | outcome (HACAT [2])

CCC(=O)c1ccc2c(c1)N(CCCN(C)C)c1ccccc1S2
inactive: Potency (PC49) | Potency (SC27B) | max response (CRL-7250) -1.9% | outcome (HaCat [1]) | max response (KB-3-1) -0.0737% | max response (NIH3T3) -21.3% | outcome (HACAT [2])
active: Potency (W2) 3.01 µM

Cc1nnc(SCC2=C(C(=O)O)N3C(=O)[C@@H](NC(=O)Cn4cnnn4)[C@H]3SC2)s1
inactive: Potency (JCK) | Potency (N140) | Potency (P93_24) | Potency (P94_40) | Potency (PAD) | Potency (PC15) | Potency (PC26) | Potency (PC49) | Potency (SC27B) | Potency (TAB109) | Potency (TAB113) | Potency (TAB165) | Potency (W2) | outcome (HEK293) | outcome (HaCat [1]) | max response (KB-3-1) 4.46% | max response (NIH3T3) -2.45% | outcome (HACAT [2]) | outcome (HEK293T)

CN/C(=C\[N+](=O)[O-])NCCSCc1ccc(CN(C)C)o1
inactive: max response (HEK293) 0.484% | outcome (HaCat [1]) | max response (KB-3-1) 15% | max response (NIH3T3) -4.45% | outcome (HACAT [2])

CCn1ccnc1CC1COc2ccccc2O1 (configuration not stated)
inactive: Potency (JCK) | Potency (N140) | Potency (P93_24) | Potency (P94_40) | Potency (PAD) | Potency (PC15) | Potency (PC26) | Potency (PC49) | Potency (SC27B) | Potency (TAB109) | Potency (TAB113) | Potency (TAB165) | max response (CRL-7250) -3.72% | max response (HaCat [1]) 2.89% | max response (KB-3-1) 19.9% | max response (NIH3T3) -3.18%

OC(CCN1CCCCC1)(c1ccccc1)C1CCCCC1 (configuration not stated)
inactive: Potency (JCK) | Potency (PAD) | Potency (PC15) | Potency (SC27B) | Potency (TAB113) | Potency (TAB165) | outcome (CRL-7250) | outcome (HaCat [1]) | max response (KB-3-1) -15.6% | max response (NIH3T3) -0.663% | outcome (HACAT [2])
active: Potency (W2) 6.01 µM

COc1ccc([C@@H]2Sc3ccccc3N(CCN(C)C)C(=O)[C@@H]2OC(C)=O)cc1
inactive: Potency (N140) | Potency (P93_24) | Potency (P94_40) | Potency (PAD) | Potency (PC15) | Potency (PC26) | Potency (PC49) | Potency (SC27B) | Potency (TAB109) | Potency (TAB113) | Potency (TAB165)
active: Potency (JCK) 10 µM

CN(C)CC[C@@H](c1ccc(Br)cc1)c1ccccn1
active: Potency (W2) 0.849 µM
inactive: Potency (PAD) | Potency (SC27B) | outcome (HACAT [2])

CC(C)(C)c1ccc(C(=O)CCCN2CCC(OC(c3ccccc3)c3ccccc3)CC2)cc1
active: Potency (N140) 10 µM | Potency (P94_40) 7.94 µM | Potency (TAB165) 7.94 µM | Potency (W2) 4.78 µM | Potency (HEK293) 8.41 µM
inactive: Potency (JCK) | Potency (PC49) | max response (KB-3-1) -0.417%

Cc1cccc(C)c1NC(=O)C(C)N (configuration not stated)
inactive: outcome (HACAT [2])

CC1=NS(=O)(=O)c2cc(Cl)ccc2N1
inactive: Potency (N140) | Potency (PAD) | Potency (PC26) | Potency (SC27B) | Potency (TAB113) | outcome (HACAT [2])

OCCN1CCN(CC/C=C2/c3ccccc3Sc3ccc(C(F)(F)F)cc32)CC1
active: Potency (N140) 11.2 µM | Potency (P93_24) 10 µM | Potency (P94_40) 10 µM | Potency (PAD) 10 µM | Potency (PC15) 12.6 µM | Potency (PC26) 6.75 µM | Potency (SC27B) 10 µM | Potency (TAB109) 8.91 µM | Potency (TAB113) 11.2 µM | Potency (TAB165) 10 µM | Potency (W2) 1.9 µM
inactive: max response (HaCat [1]) -11.5%

Fc1ccc(C(c2ccc(F)cc2)N2CCN(C/C=C/c3ccccc3)CC2)cc1
active: Potency (N140) 11.2 µM | Potency (P93_24) 8.91 µM | Potency (TAB165) 11.2 µM

CSc1ccc(C(=O)c2[nH]c(=O)[nH]c2C)cc1
inactive: Potency (JCK) | Potency (N140) | Potency (P93_24) | Potency (P94_40) | Potency (PAD) | Potency (PC15) | Potency (PC26) | Potency (PC49) | Potency (SC27B) | Potency (TAB109) | Potency (TAB113) | Potency (TAB165) | Potency (W2) | outcome (HACAT [2])

COC(=O)C1=C(C)NC(C)=C(C(=O)OC(C)(C)CN(C)CCC(c2ccccc2)c2ccccc2)C1c1cccc([N+](=O)[O-])c1 (configuration not stated)
active: Potency (N140) 2.51 µM | Potency (P93_24) 2.51 µM | Potency (P94_40) 2.51 µM | Potency (PAD) 2.51 µM | Potency (PC15) 6.31 µM | Potency (PC26) 1.51 µM | Potency (SC27B) 2.24 µM | Potency (TAB109) 3.16 µM | Potency (TAB113) 2.51 µM | Potency (TAB165) 2.24 µM | Potency (W2) 1.2 µM | Potency (HEK293) 10.6 µM

O=C1NCN(c2ccccc2)C12CCN(CCCC(c1ccc(F)cc1)c1ccc(F)cc1)CC2
active: Potency (N140) 5.62 µM | Potency (P93_24) 4.47 µM | Potency (P94_40) 5.62 µM | Potency (PAD) 5.01 µM | Potency (PC15) 11.2 µM | Potency (SC27B) 8.91 µM | Potency (TAB109) 6.31 µM | Potency (TAB113) 12.6 µM | Potency (TAB165) 3.55 µM | Potency (W2) 2.39 µM | Potency (HEK293) 10.6 µM

CCN(CC)CCOCCOC(=O)C1(c2ccccc2)CCCC1
active: Potency (N140) 7.08 µM | Potency (P93_24) 6.31 µM | Potency (P94_40) 7.08 µM | Potency (PAD) 8.91 µM | Potency (PC15) 11.2 µM | Potency (PC26) 12 µM | Potency (PC49) 7.08 µM | Potency (SC27B) 12.6 µM | Potency (TAB109) 6.31 µM | Potency (TAB113) 11.2 µM | Potency (TAB165) 8.91 µM | Potency (W2) 0.953 µM
inactive: outcome (HACAT [2])

CN(C(=O)CCCOc1ccc2[nH]c(=O)ccc2c1)C1CCCCC1
inactive: Potency (N140) | Potency (PC15) | Potency (SC27B) | Potency (TAB109) | Potency (TAB113) | max response (KB-3-1) -8.72% | max response (NIH3T3) -24.3%
